# High-throughput results: PubChem BioAssay, Broad Institute
# Shown are actives, neighbours in structure and some others; about 3.9% of the full set was active somewhere.
# N-glyco inh – N-linked glycosylation inhibition; D54 ERlucT glycosylation luciferase reporter, 24 h; percent of 100 nM tunicamycin response; AID 588692; reporter increase, % at 12.5 µM; hit rate 0.23% among 360,000;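 active means mean luciferase reporter signal, scaled so untreated is 0 and the glycosylation-blocking control 100, at or above a set limit in every replicate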;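 further: luciferase carries N-glycosylation sites so blocking glycosylation raises the light; 0% = median of neutral control wells and 100% = median of 100 nM tunicamycin wells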
# SUMO Mot1 rescue – inhibitors of SUMOylation pathway: yeast Mot1-301 growth rescue | growth rescue, % at 18.8 µM | S. cerevisiae Mot1-301 growth rescue, ATP luminescence, 38.5C; percent above DMSO median, 100 means doubled | hit rate 1% among 320,000;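 active means every valid replicate shows activation above 250% relative to neutral control wells; inactive means the rest, any valid replicate at or below 250%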;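 further: OY570 slx delta 5 strain wells were the positive control but not used for scaling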
# ALR H2O2 inh – human ALR oxidase inhibition via reduced H2O2; inhibition, % (test concentration not listed); purified ALR, DTT oxidation, H2O2 HRP-luminol luminescence; P55789; hit rate 3.8% among 290,000; AID 485317;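 active means mean replicate inhibition above about 79%, with every replicate also reaching it, limit read from the data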
# Target sequence (P55789 whole entry, looked up): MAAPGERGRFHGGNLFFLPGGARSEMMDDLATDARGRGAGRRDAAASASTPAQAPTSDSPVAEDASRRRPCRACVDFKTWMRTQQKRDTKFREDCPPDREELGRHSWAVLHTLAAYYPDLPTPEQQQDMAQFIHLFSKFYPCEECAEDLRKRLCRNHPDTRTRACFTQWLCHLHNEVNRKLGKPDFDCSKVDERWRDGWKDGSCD
# Casp6 inh – caspase-6 (human) enzyme inhibition | P55212 | purified caspase-6, Z-VEID-R110 cleavage fluorescence | inhibition, % at 12.5 µM | hit rate 0.53% among 350,000 | AID 686996;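 active means mean inhibition across replicates at least about 35%, with every replicate also reaching that limit, limit read from the data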;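 further: 0% = median of neutral control wells and 100% = no fluorescence left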
# Target sequence (P55212 24-179 limits assumed): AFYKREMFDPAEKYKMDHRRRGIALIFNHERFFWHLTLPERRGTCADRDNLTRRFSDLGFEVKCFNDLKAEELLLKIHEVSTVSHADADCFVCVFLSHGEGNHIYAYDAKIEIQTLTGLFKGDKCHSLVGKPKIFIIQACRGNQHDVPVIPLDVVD
# Target sequence (P55212 194-293 limits assumed): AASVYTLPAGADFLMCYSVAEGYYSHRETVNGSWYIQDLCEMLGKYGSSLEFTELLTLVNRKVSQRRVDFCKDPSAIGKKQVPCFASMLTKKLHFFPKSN
# CDK5 inh – blocks human CDK5/p35 kinase activity; Q00535+Q15078; Recombinant CDK5/p35, ADP-Glo luminescence, 60 min; inhibition, % at 10 µM; hit rate 0.01% among 330,000;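 active means highest replicate inhibition of at least 50% and at least 75% of replicates reaching 50%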;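 further: plate controls were DMSO neutral control for no effect and GW8510 at 10 µM for full effect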
# NSD2 HMT inh – blocks human histone methyltransferase NSD2. NSD2 peptide methylation, AlphaScreen, 120 min. inhibition, % at 12.5 µM. hit rate 0.54% among 310,000; in the data active means inhibition above about 50%
# Active calls of the source: *; nt = not tested or not shown; + = active, no number.
SMILES,N-glyco inh,SUMO Mot1 rescue,ALR H2O2 inh,Casp6 inh,CDK5 inh,NSD2 HMT inh
C[C@@H]1CN([C@H](C)CO)C(=O)c2cc(C#CC3CCCCC3)cnc2O[C@@H]1CN(C)S(=O)(=O)c1ccccc1,nt,nt,nt,-1,nt,nt
Cc1cc(/C=C2\C(=N)N3N=CSC3=NC2=O)c(C)n1Cc1ccccc1,-1,-4,88*,3,0,8
CNC[C@H]1Oc2c(NC(=O)Nc3ccc(C(F)(F)F)cc3)cccc2C(=O)N([C@@H](C)CO)C[C@@H]1C,nt,nt,nt,1,nt,nt
CCOC(=O)N1CCN(C(=O)CSCC(=O)Nc2nc(-c3ccc4c(c3)OCO4)cs2)CC1,1,-5,99*,nt,0,nt
COC(=O)CSc1[nH]c2ccccc2c1[N+](=O)[O-],2,-12,100*,-8,-1,1
COc1ccc(-n2ccnc(SCC(=O)NC3CCCC3)c2=O)cc1,-2,15,51,0,0,-1
COc1cc(CNc2ccc(N3CCN(C(C)=O)CC3)cc2)ccc1OCc1ccc(F)cc1,2,23,99*,1,0,2
CS(=O)(=O)N1CCC(C(=O)N2CCN(c3ccccc3F)CC2)CC1,-3,310*,1,1,1,-5
COc1cccc(-c2nc(CS(=O)(=O)CC(=O)Nc3ccccc3C)c(C)o2)c1,3,-1,-2,-1,-1,1
NS(=O)(=O)c1ccc(CCNC(=O)c2ccc3c(c2)N(Cc2ccccc2)CCS3)cc1,-3,-34,18,2,1,3
O=C(CSc1nnnn1-c1ccccc1)Nc1ccc(N2CCOCC2)cc1,0,-17,8,-3,0,-2
Cc1cccc(N/N=C/c2ccc(O)c(O)c2O)c1,5,30,79*,16,1,12
O=C(NC[C@@H]1CC[C@H]2[C@H](CN2C(=O)C2CCOCC2)O1)c1cccnc1,nt,nt,nt,-1,nt,nt
COc1ccccc1-c1c(C#N)c(N)nc2c1CCc1ccccc1-2,32*,-29,-133,nt,-2,-7
Cc1nnc(N2CCN(Cc3ccccc3)CC2)[nH]c1=O,0,10,99*,nt,0,-1
CCCNC(=O)N(C)C[C@@H]1Oc2cc(C#CC(C)(C)O)ccc2S(=O)(=O)N([C@H](C)CO)C[C@@H]1C,nt,nt,nt,1,nt,nt
CN(C)S(=O)(=O)c1cc(NC(=O)CN2CCN(c3ccc(O)cc3)CC2)ccc1Cl,0,-16,100*,1,0,2
Cc1ccc(/C=c2\sc3nc(-c4cccnc4)nn3c2=O)cc1,0,30,91*,nt,-1,1
COc1ccc(CCNC(=O)C2CCN(C(=O)c3ccc([N+](=O)[O-])cc3)CC2)cc1,0,314*,-1,-3,-5,1
Cc1ccccc1NC(=O)c1ccc2c(c1)N(C)CCS2,-1,0,98*,-1,-4,nt
O=C(O)c1ccc(NCc2cccs2)cc1,1,-5,-3,2,-1,0
O=C(O)c1[nH]c2ccccc2c1NS(=O)(=O)Cc1ccccc1,2,13,99*,nt,0,2
C[C@@H]1CN([C@@H](C)CO)C(=O)c2cc(NC(=O)Cn3cnnn3)ccc2O[C@H]1CN(C)C(=O)Nc1ccc(F)cc1,nt,nt,nt,2,nt,nt
O=C(CSCC(=O)N1CCCc2ccccc21)Nc1nc(-c2ccccc2)cs1,-1,17,100*,-3,0,nt
COc1cc(/C=C2\C(=N)N3N=C(S(C)(=O)=O)SC3=NC2=O)cc(OC)c1OCCOc1ccccc1C,2,6,53,42*,1,22
SMILES,N-glyco inh,SUMO Mot1 rescue,ALR H2O2 inh,Casp6 inh,CDK5 inh,NSD2 HMT inh
O=C(/C=C(\c1ccc(Cl)cc1)n1cncn1)c1ccc(Cl)cc1,27*,-26,-8,-5,-2,nt
CC(=O)Nc1ccc(SCC(=O)Nc2sccc2C#N)cc1,0,10,99*,4,0,-3
COc1ccc(C)cc1-n1c(-c2ccncc2)n[nH]c1=S,-2,13,14,nt,1,-6
Cc1cccc(C2CC3(CC(C)(C)NC(=S)N3)Oc3cc(O)ccc32)c1 (configuration not stated),-2,-20,2,16,0,-11
CCC(=O)Nc1ccc2c(c1)OC[C@H](C)N(C(=O)CC1CC1)C[C@@H](C)[C@@H](OC)CN(C)C2=O,nt,nt,nt,1,nt,nt
N#CC1=C(N)NC(=S)C(C(N)=O)C1c1ccccc1F (configuration not stated),1,-17,84*,2,12,-5
CCN(CC)c1ccc(NC(=O)c2ccc3c(c2)OCO3)cc1,-2,-5,99*,-1,1,19
O=[N+]([O-])c1cccc(C2NCC(c3ccccc3Cl)c3c2[nH]c2ccccc32)c1 (configuration not stated),-3,564*,-5,-4,5,-3
O=S(=O)(N[C@H]1CC[C@@H](CCn2cc(-c3cccnc3)nn2)O[C@H]1CO)c1ccccc1,nt,nt,nt,0,nt,nt
COc1ccc(CCNC(=O)c2cccc([N+](=O)[O-])c2)cc1OC,2,19,-32,-2,1,5
CC/C(=C(\c1ccc(O)cc1)c1ccc(OCCN(C)C)cc1)c1ccccc1,0,132,97*,16,0,nt
CC(C)NC(=O)N[C@H]1CC[C@@H](CCNC(=O)C2CCOCC2)O[C@@H]1CO,nt,nt,nt,4,nt,nt
COc1ccc(C(=O)OCC(=O)Nc2sccc2C(N)=O)cc1OC,1,72,nt,1,0,-1
COc1cccc(CNC(=O)C[C@@H]2CC[C@H](NC(C)=O)[C@H](CO)O2)c1,nt,nt,nt,1,nt,nt
CCOC(=O)c1[nH]c2ccc(C)cc2c1N,-6,-20,62,nt,2,4
CCOc1cc(/C=N/Nc2nc3ccccc3[nH]2)cc(Br)c1OCC(=O)N(C)C,-3,-7,98*,19,2,-3
CC(C)c1ccc(NC2CCCN(C(=O)c3cscn3)C2)cc1 (configuration not stated),1,-14,99*,-5,1,0
C[C@H](CO)N1C[C@H](C)[C@@H](CN(C)C)Oc2ccc(NS(=O)(=O)c3cccs3)cc2CC1=O,nt,nt,nt,0,nt,nt
Cc1ccc2nc(CCc3ccc(N)cc3)[nH]c2c1,-1,-6,99*,-7,0,-1
